HT1080-NT tox: qHTS for induction of synthetic lethality in tumor cells producing 2HG: qHTS for the HT-1080-NT fibrosarcoma cell line. 360,000 compounds, 1.6% hits. HT-1080-NT fibrosarcoma viability, CellTiter-Glo ATP luminescence, 48 h. Potency, µM (top dose mostly 46.1 µM), for the others: at the highest dose activity, negative = less viability, usual class: cytotoxic;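 further: NT is the 2HG producing partner of a matched IDH1 knockdown line; potency means the concentration at half of the fitted maximal effect; 0% = DMSO-treated cells and -100% = media-only wells without cells; nearly all actives have a fitted effect of over 55% in size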
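Luminescent CellTiter-Glo readout after 48 hours of compound exposure at 37 degrees C defined viability of HT-1080-NT cells. Activity was normalized to DMSO wells and cell-free media wells; concentration-response curves were fitted and assigned curve classes.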
IL1B secr inh: qHTS for Inhibitors of Inflammasome Signaling: IL-1-beta AlphaLISA Primary Screen; activity change, % at 57.5 µM; AID 743279, 2014; THP-1 LPS/ATP IL-1B secretion, AlphaLISA, 16 h; stronger effect = lower value; 360,000 compounds, 4.7% hits; in the data active means activity change below about -50%; inconclusive means mostly about -30% to -49%
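Secreted IL-1B measured by AlphaLISA bead assay after 16 h compound exposure of THP-1 cells; compounds (final up to 57.5 uM) added 1 h before LPS (250 ng/mL) and ATP (1.25 mM) stimulation; lower signal means less secretion.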
HT1080 IDH1KD tx: qHTS for induction of synthetic lethality in tumor cells producing 2HG: qHTS for the HT-1080-IDH1KD cell line; HT-1080 IDH1 knockdown viability, ATP luminescence, 48 h; Potency, µM (doses to about 46.1 µM), without a hit: at the top dose activity, negative = toxicity, hits mostly cytotoxic; 360,000 compounds, 2% hits;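 further: potency means the concentration at half of the fitted maximal effect; 0% = DMSO wells and -100% = cell-free medium wells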
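IDH1KD HT-1080 cells, 750/well, RPMI + 5% FBS; compound pinned after 2 h settling; 48 h, 37 °C; CellTiter-Glo luminescence; % activity normalised to DMSO and no-cell wells; curves fitted, classed by r2 and efficacy.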
DT40 TDP1 CPT: qHTS for Inhibitors of human tyrosyl-DNA phosphodiesterase 1 (TDP1): qHTS in cells in presence of CPT. Potency, µM (highest dose often 46.2 µM), for the others: at the top dose activity change, negative = growth inhibition, usual class: inhibitors. chicken DT40 Tdp1-/-;hTDP1 cells + 20 nM CPT, ATP luminescence, 48 h. 420,000 compounds, 12% hits; further: potency means the concentration at half of the fitted maximal effect; nearly all actives have a fitted effect of over 55% in size
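Cell growth measured by CellTiter-Glo luminescence after a minimum 48 h, 37 C compound exposure with 20 nM CPT in Tdp1-knockout DT40 cells stably expressing hTDP1, seeded 400/well; qHTS titration format.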
DT40 TDP1 no CPT: qHTS for Inhibitors of human tyrosyl-DNA phosphodiesterase 1 (TDP1): qHTS in cells in absence of CPT. 420,000 compounds, 15% hits. Potency, µM (titrated, usually from 46.2 µM), without a hit: at the top dose activity change, negative = growth inhibition, hits mostly inhibitors. DT40 Tdp1-/- hTDP1 cells, no CPT, ATP luminescence, 48 h; further: potency means the concentration at half of the fitted maximal effect; nearly all actives have a fitted effect of over 55% in size
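Luminescent ATP content (CellTiter-Glo) served as the growth readout. Knockout chicken DT40 cells expressing human TDP1 were exposed to compounds without camptothecin for a minimum 48 hr at 37 °C.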
ELG1 DNA repair: qHTS screen for small molecules that inhibit ELG1-dependent DNA repair in human embryonic kidney (HEK293T) cells expressing luciferase-tagged ELG1. HEK293T ELG1-luciferase reporter, luminescence, 16 h; DNA damage induced by 5-fluorouridine. Potency, µM (doses to about 46.1 µM), for the others: at the highest dose activity change, negative = inhibition, hits mostly inhibitors. 330,000 compounds, 2.3% hits. AID 504467, 2011; further: potency means the concentration at half of the fitted maximal effect; nearly all actives have a fitted effect of over 55% in size
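Reporter activity after DNA damage by 5-fluorouridine is monitored. Compound-treated cells incubate 16 hr at 37 °C, then ONE-Glo is added for 30 min before luminescence reading.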
Starred values were filed as active, the others as inactive; i = inactive; ? = inconclusive; nt = not tested or not shown; ! = a repeat was not active; [ ] = dose if it differs, or a comment. Compounds with a hit are over-represented: about 19% of the library has one in this group of screens. Unless noted, the call rests on the fitted dose curve; in most records, active means well fitted curve in the direction sought with a large enough effect; inconclusive means small, poorly fitted or top-dose-only effect, or another doubt; inactive means no such curve, though single readings can be large; an effect the other way counts as inactive or inconclusive. Unless noted, on the % scale 0 is the no-effect control and ±100 the full control effect.

SMILES	HT1080-NT tox	IL1B secr inh	HT1080 IDH1KD tx	DT40 TDP1 CPT	DT40 TDP1 no CPT	ELG1 DNA repair
O=C(C(=O)N1CCCc2ccccc21)N1CCCc2ccccc21	-7%	39	17%	7%	?	8%
Cc1ccc(NC(=O)Nc2cccc([N+](=O)[O-])c2)cc1F	15µM*	-95*	12µM*	?	16µM*	?
O=C(CCc1ccccc1)c1nnc(-c2ccccc2)o1	-5%	-53*	26%	4%	?	?
c1ccc2c(-c3nc(C4CCCCC4)no3)cc(-c3ccncc3)nc2c1	3%	-17	7%	?	23µM*	?
CN(C)CCNc1nc2sc3c(c2c(=O)n1-c1ccccc1)CCCCC3	?	nt	?	2%	?	13%
COc1cccc(N2CCN(c3nc4ccc(C(=O)c5ccccc5)cc4n4c(C)nnc34)CC2)c1	nt	nt	nt	?	16µM*	nt
CCCS(=O)(=O)NC(=O)C1(C)CCCN(C(=O)Cc2ccc3ccccc3c2)C1 (centres undefined)	0%	18	3%	6%	0%	nt
CC(=O)N1c2ccc(S(=O)(=O)NCCc3ccccc3)cc2CC1C (centres undefined)	?	25	?	?	12µM*	2%
COCOc1cc(O)c(C(=O)/C=C/c2ccccc2)c(OCOC)c1	?	-103*	?	15µM*	18µM*	nt
NC1=NC(=Nc2cccc(S(=O)(=O)N3CCOCC3)c2)c2ccccc21	-22%	-60*	-27%	?	-29%	?
COc1cc(=O)n2c(c1C(=O)N(C)Cc1nonc1C)CCN(Cc1ccsc1)CC2	nt	nt	nt	7%[9.04 µM]	-9%	nt
Cc1ccc(S(=O)(=O)CCC(=O)N(Cc2nnc(-c3ccc(Cl)cc3)o2)C2CC2)cc1	-3%	-17	-1%	?	?	18%
Cc1ccccc1NC(=S)N/N=C/C(C)c1ccccc1 (centres undefined)	-1%	56	-13%	10µM*	13µM*	-16%
O=C(COc1coc(CN2CCCc3ccccc32)cc1=O)Nc1ccccc1	-1%	-11	6%	?	5.8µM*	3%
N#Cc1ccccc1Cn1c(=O)n(Cc2ccc(C(=O)NC3CCN(Cc4ccccc4)CC3)cc2)c(=O)c2ccccc21	nt	nt	nt	2%	7%	nt
CCOc1ccc2nc(NC(=S)NCc3ccccc3)sc2c1	?	-4	4µM*	?	?	?
COc1cc(-c2nnc(SCC(=O)Nc3cccc(C#N)c3)o2)cc(OC)c1OC	nt	nt	nt	-29%	-25%	nt
CCSc1ccc(-c2cc(NC=O)c3ncc(-c4cc(OC)c(OC)c(OC)c4)n3c2)cc1	?	110	-23%	?	?	nt
C=CCn1c(-c2ccc(OC)cc2)nc2ccccc21	-18%	-7	-15%	18µM*	9.2µM*	?
CC(C)N1CCN(C(=O)c2ccc(OC3CCN(CCc4ccccc4)CC3)cc2)CC1	-4%	i	-9%	?	23µM*	-2%
O=C(c1ccco1)N1CCC2(CC1)CN(c1ccc(-c3ccccc3)cc1)C2	nt	nt	nt	7.3µM*	9.2µM*	nt
COc1ccc(C2CC(c3ccccc3)Nc3nc(NC(=O)c4cccs4)nn32)cc1 (centres undefined)	-13%	-18	-13%	-105%	-22%	?
CCNc1ncc2nc(-c3cccc(C#N)c3)c(=O)n(CCC#N)c2n1	nt	nt	nt	-1%	0%	nt
COc1ccc(CCNCC(=O)Nc2ccc(C)c(Br)c2)cc1OC	?	-15	?	9.2µM*	?	0%
CC(NS(=O)(=O)c1ccccc1)C(c1cccs1)N1CCOCC1 (centres undefined)	0%	4	12%	-3%	4%	1%
SMILES	HT1080-NT tox	IL1B secr inh	HT1080 IDH1KD tx	DT40 TDP1 CPT	DT40 TDP1 no CPT	ELG1 DNA repair
O=C(NC(c1cccnc1)c1ccc2c(c1)OCO2)C1CCN(CCOc2ccc(Cl)cc2Cl)CC1 (centres undefined)	?	-68*	18µM*	-45%	?	nt
O=C(c1ccccc1)c1cccc(C(=O)c2ccccc2)c1	1%	-10	0%	0%	-29%	-18%
Cc1ccc(N=Cc2c(O)c3ccccc3n(C)c2=O)cc1	-24%	11	-10%	-1%	-20%	8%
COC(=O)C(CCSC)NC(=O)c1cc2c(n(-c3ccc(C)cc3)c1=O)CC(C)(C)CC2=O (centres undefined)	nt	nt	nt	1%	-9%	nt
COC(=O)C[C@@H]1C[C@@H]2c3cc(NC(=O)Cc4ccncc4)ccc3O[C@@H]2[C@@H](CO)O1	7%	11	6%	-5%	6%	nt
CC(C)(C)OC(=O)N1CCC(c2c(C(=O)N3CCN(c4ccccc4F)CC3)cnn2-c2ccccc2Cl)CC1	nt	nt	nt	18µM*	16µM*	nt
O=C(Nc1ccccc1C(=O)Nc1nnc(C(F)(F)F)s1)c1ccccc1Cl	10µM*	-73*	10µM*	?	16µM*	5.2µM*
CCN(c1ccccc1)S(=O)(=O)c1cccc(C(=O)NCC(c2ccc(OC)cc2)N2CCCCC2)c1 (centres undefined)	?	-1	?	18µM*	8.2µM*	nt
COc1ccc(CC(=O)Nc2ccc(S(=O)(=O)N3CCCCC3)cc2)cc1OC	-13%	-4	-4%	?	?	-1%
Cc1ccc(S(=O)(=O)N2CCN(C(=O)CN3C(=O)c4ccccc4C3=O)CC2)c(C)c1	-4%	-4	-3%	-17%	-3%	12%
COc1ccc(CC(=O)Nc2ccc(N3CCOCC3)cc2)cc1OC	?	29	-1%	-16%	?	-15%
COCCn1c(SCC(=O)c2ccc(C)cc2)nc2cc(C(=O)NC3CCCC3)ccc2c1=O	nt	nt	nt	6%	-4%	nt
Cc1cccc(C(=O)N2N=C(c3ccc(NS(C)(=O)=O)cc3)CC2c2cccs2)c1 (centres undefined)	-12%	-20	-20%	23µM*	-19%	?
CCOC1=C2CN(S(=O)(=O)c3ccc(C)cc3)[C@H](c3ccccc3)C[C@@H]2N(S(=O)(=O)c2ccc(Br)cc2)[C@H](c2ccccc2)C1	21%	-14	1%	?	12µM*	nt

Assay outcomes from PubChem.
